# Data published in PubChem BioAssay.
# Active and inactive are the calls of the source.
# Tests used:
# [1] = E. coli DRC41 culture turbidity changes, primary screen, E. coli filamentation inducer project, strain DRC41, OD650, 48 h (AID 1152);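 also: E. coli MC1000 strain DRC41 lacking acrAB efflux pump and sulA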; details: E. coli DRC41 (acrAB sulA), higher = more signal, called active from +8 up or from −8 down
# [2] = small-molecule binders of probe aLefty1, primary screen, biochemical, small-molecule microarray, 635/667 nm fluorescence (AID 1153); details: higher = more signal;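 also: score merges spot fluorescence with signal-to-noise ratio from the scanned slide images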
# [3] = PSAC antagonists in infected red cells, primary screen, cell-based, P. falciparum Indochina, OD700, 1 h (AID 1154); details: P. falciparum Indochina infected RBC osmotic lysis, higher = more signal, called active from +8 up or from −8 down
# [4] = PSAC antagonists in infected red cells, primary screen, cell-based, P. falciparum Indochina, OD700, 2 h (AID 1155);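 also: lysis reports solute entry through the parasite surface anion channel PSAC; channel blockers reduce lysis of infected cells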; details: P. falciparum Indochina infected erythrocytes, osmotic lysis OD700; higher = more signal, called active from +8 up or from −8 down
# [5] = osmotic lysis modulators in infected erythrocytes, primary screen, PSAC antagonist project, cell-based, P. falciparum Indochina, OD700, 3 h (AID 1156); details: higher = more signal, called active from +8 up or from −8 down
# [6] = PSAC antagonists in infected red cells, primary screen, cell-based, P. falciparum Indochina, OD700, 18 h (AID 1157); details: P. falciparum Indochina infected erythrocytes, osmotic lysis OD700, 18 h; higher = more signal, called active from +8 up or from −8 down
# [7] = modulators of S6 phosphorylation in cells, primary screen, cell-based, A549, cytoblot, luminescence, serum-stimulated (AID 1158); details: A549 phospho-S6 cytoblot, 5 h, higher = more signal;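 also: serum-stimulated A549 lung adenocarcinoma cells; signal is phosphorylated S6 detected by cytoblot immunostaining with HRP secondary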
# [8] = biological target: NADPH oxidase 2 (Homo sapiens) (UniProt P04839); assay: NOX2-dependent H2O2 signal modulators, primary screen, NOX inhibitor project, cell-based, HEK293-NOX2, PMA-stimulated, Amplex Red fluorescence (AID 1159); details: 45 min, higher = more signal, called active from +8 up or from −8 down; also: test concentration not given here
# [9] = biological target: NADPH oxidase 4 (Homo sapiens) (UniProt Q9NPH5); assay: NOX4-dependent H2O2 signal modulators, primary screen, NOX inhibitor project, cell-based, HEK293-NOX4, tetracycline-induced, Amplex Red fluorescence (AID 1160); details: 45 min, higher = more signal, called active from +8 up or from −8 down
# [10] = biological target: NADPH oxidase 5 (Homo sapiens) (UniProt Q96PH1); assay: NOX5-dependent H2O2 signal modulators, primary screen, NOX inhibitor project, cell-based, HEK293-NOX5, Amplex Red fluorescence (AID 1161); details: HEK293-NOX5, ionomycin, 45 min, higher = more signal
# NADPH oxidase 5 (Homo sapiens), sequence (Q96PH1 whole entry, looked up): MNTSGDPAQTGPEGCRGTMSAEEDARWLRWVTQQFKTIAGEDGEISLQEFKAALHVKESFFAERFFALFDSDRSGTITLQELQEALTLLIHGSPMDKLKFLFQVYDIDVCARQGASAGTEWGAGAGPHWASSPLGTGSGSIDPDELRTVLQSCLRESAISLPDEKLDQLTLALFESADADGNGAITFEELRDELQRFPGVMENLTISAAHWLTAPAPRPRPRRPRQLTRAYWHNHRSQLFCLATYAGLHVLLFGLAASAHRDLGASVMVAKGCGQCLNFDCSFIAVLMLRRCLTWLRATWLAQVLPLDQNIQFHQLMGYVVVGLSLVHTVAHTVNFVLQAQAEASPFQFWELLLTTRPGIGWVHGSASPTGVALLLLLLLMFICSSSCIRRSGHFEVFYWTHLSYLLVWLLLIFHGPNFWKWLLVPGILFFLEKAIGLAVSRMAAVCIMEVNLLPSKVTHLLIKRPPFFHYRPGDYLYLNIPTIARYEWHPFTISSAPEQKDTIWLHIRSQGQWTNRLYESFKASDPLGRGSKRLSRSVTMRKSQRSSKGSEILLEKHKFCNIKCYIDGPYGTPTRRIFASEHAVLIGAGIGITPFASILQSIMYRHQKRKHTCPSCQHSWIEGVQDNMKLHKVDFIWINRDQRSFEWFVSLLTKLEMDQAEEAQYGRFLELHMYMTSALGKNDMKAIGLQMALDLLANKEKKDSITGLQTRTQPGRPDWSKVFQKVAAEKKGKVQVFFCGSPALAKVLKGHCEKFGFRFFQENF
# NADPH oxidase 2 (Homo sapiens), sequence (P04839 whole entry, looked up): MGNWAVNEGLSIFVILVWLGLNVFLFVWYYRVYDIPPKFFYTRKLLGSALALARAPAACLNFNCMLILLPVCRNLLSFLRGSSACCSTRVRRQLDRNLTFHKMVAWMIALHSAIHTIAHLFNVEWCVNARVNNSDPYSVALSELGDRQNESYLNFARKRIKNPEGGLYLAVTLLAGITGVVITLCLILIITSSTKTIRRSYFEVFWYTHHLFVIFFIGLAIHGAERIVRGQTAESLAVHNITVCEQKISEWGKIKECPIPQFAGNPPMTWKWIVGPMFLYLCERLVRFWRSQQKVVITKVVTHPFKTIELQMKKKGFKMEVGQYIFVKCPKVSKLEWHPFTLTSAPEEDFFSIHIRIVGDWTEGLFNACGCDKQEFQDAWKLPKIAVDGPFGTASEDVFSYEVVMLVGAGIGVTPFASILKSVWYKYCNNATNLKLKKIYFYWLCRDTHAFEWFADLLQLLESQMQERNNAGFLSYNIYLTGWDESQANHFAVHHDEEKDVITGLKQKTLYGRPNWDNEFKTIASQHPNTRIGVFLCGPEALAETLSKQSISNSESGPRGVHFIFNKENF
# NADPH oxidase 4 (Homo sapiens), sequence (Q9NPH5 whole entry, looked up): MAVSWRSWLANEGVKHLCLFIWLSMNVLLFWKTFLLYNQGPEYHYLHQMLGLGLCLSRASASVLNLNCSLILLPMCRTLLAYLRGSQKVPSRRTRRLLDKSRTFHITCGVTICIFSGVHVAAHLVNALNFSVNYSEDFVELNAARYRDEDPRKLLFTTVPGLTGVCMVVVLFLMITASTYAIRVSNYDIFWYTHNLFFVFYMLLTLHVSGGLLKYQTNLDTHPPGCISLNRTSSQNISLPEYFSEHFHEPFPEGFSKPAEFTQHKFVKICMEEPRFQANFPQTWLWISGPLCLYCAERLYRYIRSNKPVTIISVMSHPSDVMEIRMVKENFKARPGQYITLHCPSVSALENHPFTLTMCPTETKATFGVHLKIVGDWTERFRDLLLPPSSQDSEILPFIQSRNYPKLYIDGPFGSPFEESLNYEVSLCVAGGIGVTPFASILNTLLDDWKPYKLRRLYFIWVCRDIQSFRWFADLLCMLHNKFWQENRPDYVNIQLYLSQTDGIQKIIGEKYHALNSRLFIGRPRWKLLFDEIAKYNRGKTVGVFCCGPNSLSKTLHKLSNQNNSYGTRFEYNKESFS
Structure (SMILES),z-score [1],composite z-score [2],z-score [3],z-score [4],z-score [5],z-score [6],z-score [7],z-score [8],z-score [9],z-score [10]
Cc1ccc(S[C@]2(C(=O)NCc3ccccc3)CC(=O)N(Cc3ccccc3C(F)(F)F)[C@@H]2c2ccc(CO)cc2I)cc1,0.852 (inactive),0.056,5.8 (inactive),0.943 (inactive),0.836 (inactive),0.279 (inactive),0.316,0.708 (inactive),-1.5 (inactive),1.11
O=C(NC1CC1)[C@@H]1c2ccccc2C(=O)N(C2CCCCC2)[C@H]1c1ccc(CO)cc1,0.1 (inactive),-0.28,1.4 (inactive),0.295 (inactive),0.973 (inactive),0.0604 (inactive),-0.0513,0.382 (inactive),0.589 (inactive),0.536
Cc1ccc(S(=O)(=O)N2[C@@H](c3ccccc3)C(C(=O)O)=CC[C@H]2c2ccc(F)cc2)cc1,-0.232 (inactive),0.214,2.05 (inactive),0.706 (inactive),1.1 (inactive),0.66 (inactive),-0.0796,0.0361 (inactive),0.605 (inactive),0.953
COC(=O)[C@@]1(Cc2ccc(F)cc2)[C@H]2c3cc(C(=O)N(C)C)n(Cc4ccsc4Br)c3C[C@H]2CN1C(=O)c1ccccc1,-1.62 (inactive),1.06,3.86 (inactive),0.413 (inactive),0.952 (inactive),0.765 (inactive),-0.155,-2.09 (inactive),-5.46 (inactive),-2.35
O=C(c1ccccc1)N1Cc2ccccc2C[C@@]2(N=C(c3ccc(OCCCO)cc3)O[C@H]2c2ccccc2)C1=O,-0.702 (inactive),0.149,6.6 (inactive),1.66 (inactive),2.54 (inactive),0.937 (inactive),-0.221,1.21 (inactive),-0.172 (inactive),-0.693
COc1ccc(C(=O)Nc2ccc(CN3C(=O)[C@@]4(O[C@@H](CC(=O)N(CCO)Cc5ccccc5)[C@H]([Si](C)(C)c5ccc(OC)cc5)[C@H]4C)c4ccccc43)cc2)cc1,1.73 (inactive),-0.115,16.6 (active),2.82 (inactive),0.467 (inactive),-0.236 (inactive),1.21,1.06 (inactive),1.39 (inactive),2.59
C=CCNC(=O)[C@@H]1[C@H]2C(=O)O[C@H](c3ccccc3)[C@H](c3ccccc3)N2[C@H](c2ccc(O)cc2)[C@@]12C(=O)N(C(=O)OCCOC)c1ccc(C#CCC(C(=O)OC)C(=O)OC)cc12,1.17 (inactive),0.0026,2.41 (inactive),0.225 (inactive),-0.451 (inactive),0.393 (inactive),0.0945,0.932 (inactive),0.584 (inactive),0.831
COC(=O)[C@@]1(Cc2ccc(F)cc2)[C@H]2c3cc(C(=O)N4CCCC4)n(C[C@H](O)CO)c3C[C@H]2CN1C(=O)c1ccccc1,-1.62 (inactive),0.873,1.41 (inactive),0.542 (inactive),0.396 (inactive),0.668 (inactive),-0.0929,0.709 (inactive),-0.364 (inactive),-2.49
CC(C)(C)OC(=O)CC[C@]1(C(N)=O)N=C(c2ccc(OCCCO)cc2)O[C@H]1c1ccccc1N=[N+]=[N-],0.831 (inactive),0.267,30.5 (active),32.4 (active),0.697 (inactive),2.48 (inactive),-0.3,-0.285 (inactive),0.324 (inactive),-1.19
COC(=O)[C@@]1(Cc2ccccc2)[C@H]2c3cc(C(=O)N(C)C)n(Cc4nc5ccccc5[nH]4)c3C[C@H]2CN1C(=O)c1ccccc1,0.989 (inactive),0.0063,4.51 (inactive),-0.2 (inactive),0.57 (inactive),-0.949 (inactive),0.965,-0.273 (inactive),0.839 (inactive),-0.155
CC(=O)NCCCC[C@@H]1NC(=O)[C@H]2C[C@@H](C(=O)NCCCCCN)[C@@H](c3ccc(O)cc3)N2C1=O,-0.556 (inactive),0.302,0.537 (inactive),0.33 (inactive),0.0814 (inactive),0.302 (inactive),-0.413,0.178 (inactive),-1.24 (inactive),1.01
C=C(C)C1CN([C@H](CO)c2ccccc2)C(=O)/C1=C\c1ccccc1 (stereo not given in full),1.01 (inactive),-0.147,-0.0012 (inactive),-0.916 (inactive),-0.683 (inactive),-1.8 (inactive),1.59,-0.00303 (inactive),0.0494 (inactive),-1.27
COC(=O)[C@@]1(Cc2ccc(F)cc2)[C@H]2c3cc(C(=O)N4CCCC4)n(Cc4ccc(OC(F)(F)F)cc4)c3C[C@H]2CN1C(=O)c1ccccc1,-2.47 (inactive),-0.0141,0.498 (inactive),0.851 (inactive),-0.194 (inactive),0.642 (inactive),0.0769,0.372 (inactive),0.32 (inactive),-0.51
COCCOC(=O)N1C(=O)[C@@]2(c3cc(C#CC4(O)CCCCCC4)ccc31)[C@H](C(N)=O)[C@H]1C(=O)O[C@H](c3ccccc3)[C@H](c3ccccc3)N1[C@@H]2c1ccc(OCCO)cc1,-0.0172 (inactive),0.0861,3.59 (inactive),1.45 (inactive),0.843 (inactive),1.01 (inactive),0.0826,1.52 (inactive),0.984 (inactive),0.923
CN1C(=O)C2C=CC(C(O)COCc3ccccc3)N(Nc3ccc([N+](=O)[O-])cc3[N+](=O)[O-])C2C1=O (stereo not given),-0.416 (inactive),0.332,3.59 (inactive),1.4 (inactive),-0.0794 (inactive),1.05 (inactive),-0.859,0.223 (inactive),-2.17 (inactive),-0.914
CN1C(=O)C2C=CC(C(O)c3ccc(I)cc3)N(N(c3ccccc3)c3ccccc3)C2C1=O (stereo not given),-1.27 (inactive),0.193,3.99 (inactive),1.62 (inactive),0.537 (inactive),1.54 (inactive),-1.19,0.461 (inactive),1.23 (inactive),-0.585
O=C1C2C=CC(C(O)C3CCCCC3)N(Nc3ccccc3F)C2C(=O)N1c1ccccc1 (stereo not given),0.128 (inactive),0.483,1.11 (inactive),0.304 (inactive),2.77 (inactive),-0.743 (inactive),2.15,-2.64 (inactive),-4.15 (inactive),-4.19
CCCC1(C(=O)OC)C=C2C(=C(C(C)C)C(=O)C2C)CN1 (stereo not given),-2.12 (inactive),0.062,2.85 (inactive),0.364 (inactive),0.454 (inactive),0.57 (inactive),-0.598,0.216 (inactive),-1.15 (inactive),-3.15
COCCOC(=O)N1C(=O)[C@@]2(c3ccccc31)[C@H](C(=O)Nc1nc3ccccc3s1)[C@H]1C(=O)O[C@H](c3ccccc3)[C@H](c3ccccc3)N1[C@@H]2c1ccccc1OCCO,0.253 (inactive),0.941,4.98 (inactive),2.57 (inactive),0.0618 (inactive),1.95 (inactive),-0.0149,1.91 (inactive),-0.601 (inactive),1.17
CC(C)N1C(=O)[C@@]2(Cc3ccccc31)c1ccccc1C(=O)N(Cc1ccccc1C(F)(F)F)[C@H]2c1ccc(CO)cc1,-0.49 (inactive),-0.853,0.382 (inactive),0.596 (inactive),0.238 (inactive),0.501 (inactive),-0.0346,0.449 (inactive),-1.18 (inactive),0.56
[N-]=[N+]=NCc1ccccc1[C@H]1OC(c2ccc(OCCCO)cc2)=N[C@@]1(Cc1ccccc1N=[N+]=[N-])C(N)=O,-0.0584 (inactive),0.439,22.9 (active),3.47 (inactive),1.46 (inactive),0.79 (inactive),0.362,-4.46 (inactive),-0.74 (inactive),-2.11
CC(C)c1ccc(NN2C(C(O)C3CCCCC3)C=CC3C(=O)N(c4ccccc4)C(=O)C32)cc1 (stereo not given),-0.78 (inactive),0.368,3.29 (inactive),1.71 (inactive),0.215 (inactive),1.37 (inactive),-0.996,-1.69 (inactive),-2.75 (inactive),-2.44
COCCCNC(=O)[C@]1(Cc2ccccc2N=[N+]=[N-])N=C(c2ccc(OCCCO)cc2)O[C@@H]1c1ccccc1,-0.112 (inactive),0.749,28.8 (active),22.5 (active),2.38 (inactive),3.2 (inactive),0.008,-2.28 (inactive),0.471 (inactive),0.124
COc1ccc(-c2cc3c(c(CCc4ccccc4)n2)[Si](C(C)C)(C(C)C)O[C@H]3c2ccccc2)cn1,0.0534 (inactive),-0.193,4.29 (inactive),1.36 (inactive),-0.449 (inactive),0.775 (inactive),-0.643,0.947 (inactive),0.741 (inactive),0.0862
CCOC(=O)C[C@H]1[C@H](OC(=O)c2ccccc2-c2ccccc2)[C@@H](NC(=O)CC(C)C)c2cc(OCCCO)ccc2N1C(=O)c1ccccc1,0.822 (inactive),0.0816,0.0883 (inactive),-1.7 (inactive),-1.27 (inactive),-2.84 (inactive),1.47,0.924 (inactive),0.899 (inactive),-1.19
